According to PubChem BioAssay:
For some assays here: Potency and affinity values are given separately. Calls of active or inactive are those of the source. Unless noted, no rule for the calls is given here.

Key:
[1] = antimalarial activity against Dd2 strain (AID 2302;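 active = growth inhibition above 50% at the single 2 µM test dose, taken to imply half-maximal potency below 2 µM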;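 also: 0% = DMSO untreated growth and 100% = chloroquine plus artemisinin killed control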); settings: P. falciparum Dd2 in RBCs, LDH growth readout, 72 h; at 2 µM; hits give high values
[2] = HepG2 cytotoxicity, primary screen, cytotoxicity control for P. falciparum antimalarial project, cell-based, ATP luminescence (AID 2303;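 active = inhibition above 50%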;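 also: 0% = DMSO wells and 100% = digitonin-killed cells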); settings: HepG2 viability, 24-48 h, at 10 µM, hits give high values
[3] = biological target: L-lactate dehydrogenase (Plasmodium falciparum (isolate CDC / Honduras)) (UniProt Q27743); assay: PfLDH activity inhibition – cell lysate, 3D7 strain, counter-screen for P. falciparum growth inhibition project (AID 2304);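 also: 0% = vehicle and 100% = reference inhibitor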; settings: P. falciparum 3D7 crude extract, LDH APAD/NBT absorbance; at 2 µM; hits give high values
[4] = inhibition of 3D7 malaria parasite growth – strain 3D7 (AID 2306);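 also: 0% = DMSO wells and 100% = chloroquine plus artemisinin control wells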; settings: P. falciparum 3D7 erythrocytic growth, LDH absorbance, 72 h; at 2 µM; hits give high values
[5] = biological target: Calcium-dependent protein kinase 1 (Plasmodium falciparum (isolate 3D7)) (UniProt P62344); assay: PfCDPK1 kinase inhibitors, biochemical, TCAMS library (AID 1159585; cut-off not given, nearly all actives have IC50 up to about 0.98 µM;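 also: inhibitors leave more ATP so luminescence rises with inhibition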); settings: recombinant PfCDPK1, Kinase-Glo ATP depletion luminescence
[6] = biological target: Plasmodium falciparum protein kinase 6 (PK6, PF3D7_1337100) (UniProt Q8IDW1); assay: PfPK6 kinase inhibitors, biochemical, TCAMS library (AID 1159586); settings: recombinant PfPK6, Kinase-Glo ATP depletion luminescence
[7] = biological target: Protein kinase 7 (PK7), Plasmodium falciparum 3D7 (PF3D7_0213400) (UniProt Q7YTF7); assay: inhibition of Plasmodium PK7 catalytic activity – biochemical, TCAMS antimalarial set, Kinase-Glo luminescence (AID 1159587); settings: recombinant PfPK7, Kinase-Glo ATP depletion luminescence
[8] = biological target: Calcium-dependent protein kinase 4 (Plasmodium falciparum (isolate 3D7)) (UniProt Q8IBS5); assay: PfCDPK4 kinase inhibitors, biochemical, TCAMS library (AID 1159588; cut-off not given, nearly all actives have IC50 up to about 0.91 µM); settings: recombinant PfCDPK4, Kinase-Glo ATP depletion luminescence
Chain of Calcium-dependent protein kinase 4 (Plasmodium falciparum (isolate 3D7)) (Q8IBS5 whole entry, looked up): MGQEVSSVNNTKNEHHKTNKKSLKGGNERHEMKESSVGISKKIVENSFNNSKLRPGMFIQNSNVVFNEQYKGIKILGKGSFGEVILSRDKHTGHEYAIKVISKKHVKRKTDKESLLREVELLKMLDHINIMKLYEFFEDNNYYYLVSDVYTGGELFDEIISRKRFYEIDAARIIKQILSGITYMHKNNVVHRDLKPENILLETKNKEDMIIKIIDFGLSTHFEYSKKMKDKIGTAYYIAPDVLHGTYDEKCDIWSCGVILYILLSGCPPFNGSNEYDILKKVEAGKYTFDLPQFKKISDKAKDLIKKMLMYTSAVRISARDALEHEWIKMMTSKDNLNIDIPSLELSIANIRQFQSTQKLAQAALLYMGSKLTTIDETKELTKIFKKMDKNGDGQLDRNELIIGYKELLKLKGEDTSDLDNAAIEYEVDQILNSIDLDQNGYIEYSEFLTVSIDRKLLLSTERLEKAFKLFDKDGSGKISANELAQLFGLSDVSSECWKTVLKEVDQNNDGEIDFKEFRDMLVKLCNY

Chain of Protein kinase 7 (PK7), Plasmodium falciparum 3D7 (PF3D7_0213400) (Q7YTF7 1-343): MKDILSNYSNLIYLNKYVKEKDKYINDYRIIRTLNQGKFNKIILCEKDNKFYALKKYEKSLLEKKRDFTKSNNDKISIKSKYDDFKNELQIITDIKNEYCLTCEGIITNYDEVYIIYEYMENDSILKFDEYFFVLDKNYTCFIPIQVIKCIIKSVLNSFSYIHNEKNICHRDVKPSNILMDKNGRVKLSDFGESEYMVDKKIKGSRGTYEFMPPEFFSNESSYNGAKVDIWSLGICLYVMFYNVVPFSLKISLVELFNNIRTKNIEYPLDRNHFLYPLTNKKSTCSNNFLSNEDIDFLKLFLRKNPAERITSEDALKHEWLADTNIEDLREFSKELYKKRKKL
Chain of Calcium-dependent protein kinase 1 (Plasmodium falciparum (isolate 3D7)) (P62344 whole entry, looked up): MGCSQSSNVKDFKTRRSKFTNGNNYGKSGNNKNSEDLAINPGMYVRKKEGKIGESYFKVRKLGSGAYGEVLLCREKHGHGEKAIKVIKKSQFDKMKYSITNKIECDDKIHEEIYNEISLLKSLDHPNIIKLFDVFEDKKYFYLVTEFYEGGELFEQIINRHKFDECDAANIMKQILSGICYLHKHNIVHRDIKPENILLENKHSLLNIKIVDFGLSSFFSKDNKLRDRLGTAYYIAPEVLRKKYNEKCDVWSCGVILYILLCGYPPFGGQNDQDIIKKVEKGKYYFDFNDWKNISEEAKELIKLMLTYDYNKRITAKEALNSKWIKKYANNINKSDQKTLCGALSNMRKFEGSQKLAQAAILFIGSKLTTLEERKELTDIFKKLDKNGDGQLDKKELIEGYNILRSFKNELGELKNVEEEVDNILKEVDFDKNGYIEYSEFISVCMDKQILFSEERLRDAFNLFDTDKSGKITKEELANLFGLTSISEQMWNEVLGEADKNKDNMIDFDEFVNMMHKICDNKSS
Chain of Plasmodium falciparum protein kinase 6 (PK6, PF3D7_1337100) (Q8IDW1 1-305): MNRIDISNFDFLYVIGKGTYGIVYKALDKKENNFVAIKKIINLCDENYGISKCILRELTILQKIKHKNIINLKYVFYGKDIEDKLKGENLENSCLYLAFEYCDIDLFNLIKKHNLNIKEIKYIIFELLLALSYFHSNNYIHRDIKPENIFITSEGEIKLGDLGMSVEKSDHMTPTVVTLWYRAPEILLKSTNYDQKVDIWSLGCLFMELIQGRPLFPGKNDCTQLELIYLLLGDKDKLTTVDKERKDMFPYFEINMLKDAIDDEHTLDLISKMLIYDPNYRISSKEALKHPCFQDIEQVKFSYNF
Chain of L-lactate dehydrogenase (Plasmodium falciparum (isolate CDC / Honduras)) (Q27743 whole entry, looked up): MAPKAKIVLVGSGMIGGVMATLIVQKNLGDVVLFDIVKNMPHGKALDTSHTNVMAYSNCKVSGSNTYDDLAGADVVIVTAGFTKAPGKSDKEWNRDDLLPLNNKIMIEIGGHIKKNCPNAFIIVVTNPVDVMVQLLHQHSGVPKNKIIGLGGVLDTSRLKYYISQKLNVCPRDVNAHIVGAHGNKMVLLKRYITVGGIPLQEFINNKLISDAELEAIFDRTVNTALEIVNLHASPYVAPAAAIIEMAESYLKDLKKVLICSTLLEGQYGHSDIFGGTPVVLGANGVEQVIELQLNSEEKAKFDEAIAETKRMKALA

COc1cccc2sc(Nc3nc(-c4ccccn4)cs3)nc12
inactive: inhibition [2] 41% | inhibition [3] 4% | outcome [5] | outcome [6] | outcome [7] | outcome [8]
active: growth inhibition [1] 76% | growth inhibition [4] 94%

Nc1ccc(-c2nc3ccc(-c4ccc5nc(-c6ccc(N)cc6)[nH]c5c4)cc3[nH]2)cc1
active: growth inhibition [1] 96% | growth inhibition [4] 101%
inactive: inhibition [2] 45% | inhibition [3] 6% | outcome [5] | outcome [6] | outcome [7] | outcome [8]

O=C(Nc1cc(Oc2ccc(O)cc2)cc([N+](=O)[O-])c1)c1cc(-c2ccc(F)cc2)no1
inactive: growth inhibition [1] 37% | inhibition [3] 0% | outcome [5] | outcome [6] | outcome [7] | outcome [8]
active: inhibition [2] 61% | growth inhibition [4] 88%

c1ccc(-c2cc(NCCNc3cc(-c4ccccc4)nc4ccccc34)c3ccccc3n2)cc1
inactive: growth inhibition [1] 11% | inhibition [2] -2% | inhibition [3] 0% | outcome [5] | outcome [6] | outcome [7] | outcome [8]
active: growth inhibition [4] 99%

Cc1ccc(NS(=O)(=O)c2ccc(-c3ccccc3)cc2)c(Cn2cnc(N3CCCNCC3)cc2=O)c1
inactive: growth inhibition [1] 33% | inhibition [2] 10% | inhibition [3] 4% | outcome [5] | outcome [6] | outcome [7] | outcome [8]
active: growth inhibition [4] 87%

CN(C)CCOc1ccc(-c2cc(-c3ccncc3)c(-c3ccc(Cl)c(O)c3)[nH]2)cc1
active: growth inhibition [1] 100% | growth inhibition [4] 98%
inactive: inhibition [2] 25% | inhibition [3] -2% | outcome [5] | outcome [6] | outcome [7] | outcome [8]

Oc1ccc(CCNCCCCCCNCCc2ccc(-c3ccccc3)cc2)cc1O
inactive: growth inhibition [1] 8% | inhibition [3] 1% | outcome [5] | outcome [6] | outcome [7] | outcome [8]
active: inhibition [2] 72% | growth inhibition [4] 101%

CC(C)(CNC(=O)/C=C/c1ccc(C(F)(F)F)cc1)CNc1cc(=O)c2ccccc2[nH]1
inactive: growth inhibition [1] 27% | inhibition [2] -1% | inhibition [3] -6% | outcome [5] | outcome [6] | outcome [7] | outcome [8]
active: growth inhibition [4] 95%

c1ccc2sc(Sc3ncnc4sccc34)nc2c1
inactive: inhibition [2] 7% | inhibition [3] 2% | outcome [5] | outcome [6] | outcome [7] | outcome [8]
active: growth inhibition [1] 100% | growth inhibition [4] 100%

Cc1ccc(NC(=O)c2cccc(CN3CCCN(Cc4cccc(O)c4)CC3)c2)cc1
inactive: growth inhibition [1] 3% | inhibition [2] 22% | inhibition [3] 1% | outcome [5] | outcome [6] | outcome [7] | outcome [8]
active: growth inhibition [4] 82%

CCC[C@@H]([C@@H](CC1CCC(C)CC1)C(=O)N[C@@H](CO)C(=O)Nc1nccs1)N(O)C=O (some centres not stated)
inactive: inhibition [2] 0% | inhibition [3] -2% | outcome [5] | outcome [6] | outcome [7] | outcome [8]
active: growth inhibition [1] 84% | growth inhibition [4] 100%

CCOC(=O)c1ccc(NC(=O)NCCCC2CCCN(CCCCCNC(=O)/C=C/c3ccc(Cl)c(Cl)c3)C2)cc1 (configuration not stated)
active: growth inhibition [4] 96%
inactive: growth inhibition [1] 30% | inhibition [2] 14% | inhibition [3] -2% | outcome [5] | outcome [6] | outcome [7] | outcome [8]

O=C(/C=C/c1ccc([N+](=O)[O-])cc1)N1CCC(NS(=O)(=O)c2ccc(Br)cc2)CC1
active: growth inhibition [4] 93%
inactive: growth inhibition [1] 5% | inhibition [2] 0% | inhibition [3] -4% | outcome [5] | outcome [6] | outcome [7] | outcome [8]

CCN(CCCN1CCCCC1)c1cc(C)nc(Nc2cccc(C(F)(F)F)c2C)n1
active: inhibition [2] 57% | growth inhibition [4] 99%
inactive: growth inhibition [1] 37% | inhibition [3] -2% | outcome [5] | outcome [6] | outcome [7] | outcome [8]

CCCCCN1CCCC(NS(=O)(=O)c2cccc(C(=O)Nc3cccc(C(F)(F)F)c3)c2)C1 (configuration not stated)
active: growth inhibition [4] 86%
inactive: growth inhibition [1] 5% | inhibition [2] 22% | inhibition [3] -2% | outcome [5] | outcome [6] | outcome [7] | outcome [8]

CCc1cn2c3c(cc(C(=O)N[C@@H](Cc4ccccc4)[C@H](O)CNC4CCOCC4)cc13)N(C(C)C)S(=O)(=O)CC2
inactive: inhibition [2] 0% | inhibition [3] -2% | outcome [5] | outcome [6] | outcome [7] | outcome [8]
active: growth inhibition [1] 99% | growth inhibition [4] 98%

Cc1cccc(C)c1OC(=O)[C@@H](C)[C@@H](O)C1(Sc2ccccc2)CCN(C)CC1
inactive: inhibition [2] 23% | inhibition [3] 1% | outcome [5] | outcome [6] | outcome [7] | outcome [8]
active: growth inhibition [1] 92% | growth inhibition [4] 98%

c1ccc(-n2ncc(CNCc3ccc(-c4cccc(-c5nc6ccccc6[nH]5)c4)cc3)n2)cc1
inactive: growth inhibition [1] 9% | inhibition [2] 21% | inhibition [3] 3% | outcome [5] | outcome [6] | outcome [7] | outcome [8]
active: growth inhibition [4] 94%

COc1ccc(-c2ccccc2CNC2Cc3ccccc3C2)cc1S(=O)(=O)NCCN1CCCC1
inactive: growth inhibition [1] 47% | inhibition [2] 18% | inhibition [3] -3% | outcome [5] | outcome [6] | outcome [7] | outcome [8]
active: growth inhibition [4] 96%
